# Shown are actives, neighbours in structure and some others; about 1.5% of the full set was active somewhere.
# 12-LOX inh – ALOX12 (human) lipoxygenase inhibition. P18054. purified 12hLO, xylenol orange hydroperoxide absorbance. Potency, µM (titrated, usually from 108 µM), for the others: top-dose activity change, negative = inhibition, most hits filed as inhibitors. 1.1% of 580,000 active. AID 1671190; note: potency is the fitted concentration of half-maximal effect; % is set by controls: 0 for no effect and ±100 for the full control effect
# Target sequence (P18054 whole entry, looked up): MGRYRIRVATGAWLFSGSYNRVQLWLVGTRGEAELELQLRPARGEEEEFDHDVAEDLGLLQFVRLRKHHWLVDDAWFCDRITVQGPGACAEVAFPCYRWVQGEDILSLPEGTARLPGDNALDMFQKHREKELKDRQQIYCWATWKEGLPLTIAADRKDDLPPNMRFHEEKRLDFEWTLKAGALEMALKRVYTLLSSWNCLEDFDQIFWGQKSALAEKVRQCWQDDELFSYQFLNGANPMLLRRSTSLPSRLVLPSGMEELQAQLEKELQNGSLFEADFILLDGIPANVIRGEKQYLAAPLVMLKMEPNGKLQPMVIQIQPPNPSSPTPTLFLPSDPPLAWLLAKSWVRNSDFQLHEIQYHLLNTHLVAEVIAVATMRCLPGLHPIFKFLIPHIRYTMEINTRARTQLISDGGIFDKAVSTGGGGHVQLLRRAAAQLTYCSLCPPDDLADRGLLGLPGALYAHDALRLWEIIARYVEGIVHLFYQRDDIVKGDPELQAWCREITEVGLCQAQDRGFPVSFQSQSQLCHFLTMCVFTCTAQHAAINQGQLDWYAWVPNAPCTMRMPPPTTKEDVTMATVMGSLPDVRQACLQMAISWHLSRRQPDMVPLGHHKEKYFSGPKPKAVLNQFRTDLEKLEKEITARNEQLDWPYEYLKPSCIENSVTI
#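 Purified human 12hLO at 150 nM in 25 mM Hepes, 0.01% Triton X-100, pH 7.0, preincubated 15 min at room temperature with compound. Reaction started with 40 uM arachidonic acid, 30 min at room temperature. Hydroperoxide measured by Fe-xylenol orange, 573/405 nm absorbance ratio.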
# uPA surface inh – cell surface uPA generation inhibition | 0.31% of 330,000 active | Potency, µM (doses to about 38.3 µM), for the others: top-dose activity change, negative = inhibition, usual class: inhibitors | cell surface uPA generation assay, qHTS | AID 540303; active = well fitted inhibition curve with a large enough effect; inconclusive = small, poorly fitted or top-dose-only effect; inactive = no such curve, though single readings can be large or run the other way; tested in mouse RAW 264.7 cells; note: potency is the fitted concentration of half-maximal effect; % is set by controls: 0 for no effect and ±100 for the full control effect; nearly all actives have a fitted effect of over 55% in size
# IL-2 act – activates IL-2 in a cell-based reporter assay | IL-2 activation reporter assay, cell-based qHTS; stimulated with anti-CD3/CD4/CD28 beads; in transgenic mouse T cells | activation, % (series mostly up to about 46 µM) | 0.065% of 360,000 active; in the data active = activation above about 50%; inconclusive = mostly about 30% to 49%; note: 0% is about no effect
#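 Quantitative HTS in unstimulated transgenic mouse T cells, with memory T cells as non-tolerant control and PMA/ionomycin as tolerance-bypass control. Compound pretreatment lasted 60 minutes before 18 h bead stimulation; EGFP/DsRed fluorescence read.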
# Nrf2 ARE act – Nrf2 pathway activation; AREc32 ARE-luciferase reporter (MCF7-derived line), luminescence, 24 h; Potency, µM (titrated, usually from 46.1 µM), for inactives: at the top dose activation, most hits filed as activators; 0.31% of 410,000 active; AID 624171; note: potency is the fitted concentration of half-maximal effect; % of control where 0% means no effect; nearly all actives have a fitted effect of over 65% in size
#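 For detection, Steady-Glo was added and plates sat 30 min at RT; before that, AREc32_Fluc cells grown overnight in OPTI-MEM/5% FBS had been treated with 23 nL compound for 24 hr at 37 deg C.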
# a7 integrin act – activates integrin-mediated alleviation for muscular dystrophy | alpha7betagal myoblasts, beta-gal FDG fluorescence, 48 h | Potency, µM (top dose mostly 38.3 µM), for the others: top-dose activation, usual class: activators | 0.064% of 350,000 active | AID 624291;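 note: potency is the fitted concentration of half-maximal effect; 100% = response of the positive control SU9516; nearly all actives have a fitted effect of over 60% in size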
#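 alpha7betagal+/- myoblasts (passage 13, 250/well) treated 48 h at 37C with compounds at 1:260 dilution of DMSO stock. Lysed, then beta-galactosidase activity read as FDG fluorescence (ex 480/em 540) after 30 min, with pre-read for autofluorescence.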
# Numbers without * were called inactive; ? = inconclusive; . = not tested or not shown; ! = repeats disagree; [ ] = dose if it differs, or a comment. Unless noted, calls come from the whole dose curve; as a rule, active = well fitted curve in the direction sought with a large enough effect; inconclusive = small, poorly fitted or top-dose-only effect, or another doubt; inactive = no such curve, though single readings can be large; an effect the other way counts as inactive or inconclusive.
SMILES,12-LOX inh,uPA surface inh,IL-2 act,Nrf2 ARE act,a7 integrin act
O=C(CSC1=NS(=O)(=O)c2ccccc2N1Cc1ccccc1)Nc1cccc(Cl)c1,-1%,.,.,.,.
Cc1ccc(-c2cc(C(=O)O)c3cc(C)ccc3n2)c(C)c1,0%,.,.,.,.
O=c1cc(CN2CCC(Cc3ccccc3)CC2)c2cc(O)c(-c3ccccc3)cc2o1,-15%,.,.,.,.
O=C(c1ccc(Cl)s1)N1CCCC2(C1)Nc1cccnc1NC2=NC1CCCC1 (configuration not stated),54%,.,.,.,.
CCN1/C(=C/c2cc[n+](CCCS(=O)(=O)[O-])c3ccccc23)Sc2ccccc21,?,5%,226*,0%,17%
S=C(N/N=C/c1ccco1)NC1CC2CCC1C2 (configuration not stated),?,0%,1,13µM*,-14%
CCNc1ccc(S(=O)(=O)N(C)C)cc1[N+](=O)[O-],45µM*,-11%,1,0%,9%
Cc1ccccc1-c1cc(C(=O)NCC[S+](C)(=O)[O-])c2c(c1)N(C)CCO2,8%[176 µM],.,.,.,.
Cn1nccc1CN1CCCC2(C1)NC(=O)c1ccccc1O2 (configuration not stated),19%[176 µM],.,.,.,.
Clc1ccccc1-c1cncnc1NCc1cccs1,35µM*,.,.,.,.
Cc1ccc2nc(/C(C#N)=C/c3ccc(O)c(O)c3)[nH]c2c1,7.1µM*,-13%,2,4%,-17%
CCOC(=O)c1ccc(N2C(=O)c3cccc4c(C(=O)O)ccc(c34)C2=O)cc1,16µM*,-14%,0,0%,-8%
COc1ccc2sc(/C=C/c3ccccc3O)[n+](C)c2c1,40µM*,-7%,3,11%,0%
O=C1C(=Cc2cccs2)Oc2ccccc21,-21%,-2%,-1,11µM*,12%
COC(=O)[C@@]1(Sc2ccc(C)cc2)CC(=O)N[C@@H]1c1ccco1,40µM*,.,0,0%,.
CCOc1ccc(NC2=CC(=O)C(=O)c3ccccc32)cc1,-19%,-12%,-4,-2%,-48%
Cc1ccccc1-c1ccc2ncnc(NC3CC3)c2c1,-21%,.,.,.,.
O=C(O)/C=C/c1cccc2c1OCCO2,0%,6%,-1,0%,43%
CCn1nc(C(=O)NCC(c2cccs2)N2CCOCC2)c2ccccc2c1=O (configuration not stated),0%,2%,-1,6%,24%
COC(=O)C1=C(C)N(Cc2ccc(Br)cc2)C(=S)NC1c1ccc(F)cc1 (configuration not stated),40µM*,.,.,.,.
COc1ccccc1CNCc1ccc(C)cc1,1µM*,-15%,0,0%,29%
CC(C)=C1C(=O)NN(c2cccc(Cl)c2)C1=O,?,-8%,-3,-1%,9%
CCC(C)(C)C1CCC(=NNC(=S)Nc2ccccc2)CC1 (configuration not stated),?,0%,-1,0%,8%
Cc1cc2oc(=O)cc(CN3CCCCC3)c2cc1C(C)C,?,3%,-4,1%,-26%
O=c1c(N2CCc3ccccc3C2)csc2ccc(Cl)cc12,8%,.,.,5%,.
SMILES,12-LOX inh,uPA surface inh,IL-2 act,Nrf2 ARE act,a7 integrin act
CCCCCCCCCCCCCCCCC,7%[176 µM],.,.,.,.
Cc1cc(C)cc(NC(=S)NCCSc2ccc(Cl)cc2)c1,?,2%,-2,3%,3%
CCOC(=O)Cc1csc(NC(=S)NC(=O)c2cc(OC)c(OC)c(OC)c2)n1,?,-15%,-1,1%,3.5µM*
CO[C@H]1C(=O)N(C2CCN(C(=O)c3cccc4[nH]ccc34)CC2)[C@H]1c1ccncc1,66%,.,.,.,.
Cc1ccc(S(=O)(=O)N(C(=O)c2ccco2)c2cc3sc(=O)oc3c3ccccc23)cc1,28µM*,1%,-1,4%[9.22 µM],-41%
CC(C)(C)c1ccc(C(=O)NC(=S)NCC2CCCO2)cc1 (configuration not stated),7.9µM*,2%,0,-1%,20%
O=C1NCc2ccccc2CC12CCCN(Cc1ccccc1)C2 (configuration not stated),5%[6.33 µM],.,.,.,.
Cc1noc(C)c1-c1cc(NC2CCNCC2)ncn1,22µM*,.,.,.,.
Clc1ccc(N/N=C/c2cccc(Cl)c2Cl)cc1Cl,1µM*,.,.,.,.
COc1c(CC=C(C)C)cc(C2CC(=O)c3c(O)cc(O)cc3O2)cc1CC=C(C)C (configuration not stated),?,7.9µM*,-1,-1%,-38%
Cc1ccc(C)c(-c2csc(Nc3ccc(S(=O)(=O)Nc4nc(C)cc(C)n4)cc3)n2)c1,45µM*,.,.,.,.
COc1cccc(-c2noc(-c3cc4ccccc4oc3=O)n2)c1OC,13%,.,.,11µM*,.
Cc1cccc(OCCCCn2c(CO)nc3ccccc32)c1,0%,20%,1,1%,33%
C/C(=C\C(=O)c1ccc(Br)cc1)NCc1ccc2c(c1)OCO2,20%,4%,-1,2%,24%

# High-throughput results: PubChem, National Center for Advancing Translational Sciences (NCATS)
